Measured potencies and affinities stand elsewhere. Results filed as inconclusive are left out. A number with no mark means an inactive call.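 Rule for the calls, unless noted: active = signal-lowering compounds whose fitted half-maximal concentration is at or below twice the top tested dose in every run; inconclusive = runs disagree, flat 30 to 70% inhibition, or poor curve fit; inactive = the rest.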
experiment: IOSE-T80 viability loss, PAX8-independent line – cell-based, cherry-pick, selectivity assay for PAX8 inhibitor project, dose response (AID 687032;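 active = fitted half-maximal concentration for viability loss no higher than twice the top valid dose, in every repeat run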;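 note: cells exposed to compound for 96 h before reading; 0% = neutral control wells and -100% = 2 µM mitoxantrone kill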); conditions: CellTiterGlo ATP luminescence, 96 h; series mostly up to 35 µM; activity change, negative = viability loss: at the top concentration

Row | SMILES | activity change, negative = viability loss
1 | CC(=O)c1cccc(-c2csc3ncnc(Sc4nnnn4C)c23)c1 | 10.6%
2 | O=C(Nc1cccc(Cl)c1)Nc1csc([N+](=O)[O-])c1 | -2.51%
3 | COc1cc(/C=N/NC(=O)c2ccc(CN3C(=O)c4cccc5cccc3c45)cc2)cc(OC)c1O | -0.191%
4 | O=C(NCc1cccnc1)/C(=C\c1ccc(-c2ccc(Cl)c(Cl)c2)o1)S(=O)(=O)c1ccccc1 | 18.4%
5 | C=C1C(=O)O[C@@H]2[C@H]1CC[C@H](C)[C@]1(O)CCC(=O)[C@@]21C | 9.59%
6 | Cc1ccc(-c2cn3cc(C)ccc3n2)cc1 | 25.8%
7 | C[C@@H]1CCCCO[C@H](CN(C)Cc2ccncc2)[C@H](C)CN([C@@H](C)CO)C(=O)c2cc(NC(=O)NC3CCCCC3)ccc2O1 | 6.14%
8 | O=C(Nc1nc(-c2cccs2)c(-c2cccs2)s1)C1(c2ccccc2)CC1 | 3.63%
9 | N#Cc1ccc(NC(=O)COC(=O)C2CCC2)cc1 | 4.28%
10 | O=C(NCC1CCCO1)C(=Cc1cccc([N+](=O)[O-])c1)C(=O)NCC1CCCO1 (stereo not given) | 0.354%
11 | Cn1c(CCN2CCN(c3ccccn3)CC2)nc2cc(NS(=O)(=O)c3ccc(Cl)cc3)ccc21 | 11.6%
12 | CCN(CC)c1ccc(C(NC(=O)C(C)C)c2ccc3cccnc3c2O)cc1 (stereo not given) | -1.55%
13 | COc1ccc(COC(=O)c2cc([N+](=O)[O-])ccc2N2CCOCC2)cc1F | 4.26%
14 | CC(=O)N1CCN(c2ccc(NC(=O)c3ccc([N+](=O)[O-])o3)cc2Cl)CC1 | 9.02%
15 | O=C(CCCN1C(=O)/C(=C/c2cccc(Br)c2)SC1=S)Nc1cccnc1 | 9.8%
16 | O=C(Nc1cccc(F)c1)N1CCCCN2[C@@H](CO)[C@H](c3ccc(C#Cc4ccccc4)cc3)[C@@H]2C1 | 12.2%
17 | Cc1ccc(C)c(N2CCN(C(=O)CCCCCn3c(=S)[nH]c4ccc(N5CCOCC5)cc4c3=O)CC2)c1 | 17.3%
18 | O=C1c2ccccc2C(=O)c2[nH]c(=O)[nH]c21 | 6.89%
19 | Cc1noc(/C=C/c2ccco2)c1S(=O)(=O)N1CCC(C(=O)NC(C)c2ccccc2)CC1 (stereo not given) | 2.75%
20 | O=C(NCCC1CCCCN1S(=O)(=O)c1ccc(Cl)cc1)C(=O)NCc1ccncc1 (stereo not given) | 11.6%

Row | SMILES | activity change, negative = viability loss
21 | O=C(Nc1ccc([N+](=O)[O-])cn1)c1cc(-c2cccc(Br)c2)nc2ccccc12 | 12.6%
22 | CN(CCc1cn[nH]c1)Cc1nc(C(c2ccccc2)c2ccccc2)no1 | 11.7%
23 | O=C(Nc1cccc(C2=NCCN2)c1)Nc1cccc(C2=NCCN2)c1 | 10.9%
24 | CCCCCCN1C[C@@H](n2cc(-c3ccc(F)cc3)nn2)[C@H](O)C[C@@H]1c1ccc(Cl)cc1 | 7.94%
25 | Cn1nnnc1Sc1ncnc2scc(-c3cccc(C(F)(F)F)c3)c12 | 9.14%
26 | O=C(Nc1cccc(NC(=O)c2ccccc2Cl)c1)c1ccc([N+](=O)[O-])o1 | 6.88%
27 | C[C@@H]1CCCCO[C@@H](CN(C)Cc2ccc3c(c2)OCO3)[C@H](C)CN([C@@H](C)CO)C(=O)c2cc(NC(=O)Nc3ccc(C(F)(F)F)cc3)ccc2O1 | 10.9%
28 | CCSc1nc(-c2ccccc2)nc(C(Cl)Cl)n1 | 5.46%
29 | CN(C)N=Nc1nc[nH]c1C(N)=O | 5.96%
30 | COc1ccc(C(=O)c2cc([N+](=O)[O-])ccc2N2CCOCC2)cc1 | 4.07%
31 | CN(Cc1ccccc1)N=Nc1nc[nH]c1C(N)=O | 6.94%
32 | C=C1C2(C(=O)Nc3ccc(SC(F)F)cc3)CCC(C2)C1(C)C (stereo not given) | 7.53%
33 | C[C@H](O)C#Cc1ccc2c(c1)O[C@H](CN(C)Cc1ccc(-c3ccccc3)cc1)[C@@H](C)CN([C@@H](C)CO)S2(=O)=O | 5.48%
34 | COc1ccc(NC(=O)C(Sc2nnc(-c3ccncc3)n2-c2ccccc2C)c2ccccc2)cc1Cl (stereo not given) | 12.4%
35 | Cc1ccc(NC(=O)c2ccc([N+](=O)[O-])s2)cc1S(=O)(=O)N1CCOCC1 | 6.27%
36 | CCCCNC(=O)C(Sc1ccccc1)c1ccccc1 (stereo not given) | 3.21%
37 | CCN(CC)CC(C)(C)C(=O)/C=C/c1ccc(/C=C/C(=O)C(C)(C)CN(CC)CC)cc1 | 19.1%
38 | COC(C(=O)C(O)C(C)O)C1Cc2cc3cc(OC4CC(OC5CC(O)C(O)C(C)O5)C(O)C(C)O4)c(C)c(O)c3c(O)c2C(=O)C1OC1CC(OC2CC(OC3CC(O)C(OC)C(C)O3)C(O)C(C)O2)C(O)C(C)O1 (stereo not given) | 6.31%
39 | O=C(CCc1ccc(S(=O)(=O)NCc2ccccc2)cc1)NCc1ccco1 | 8.73%
40 | CC(=O)OC(C)(C)/C=C/C(=O)[C@](C)(O)C1[C@H](O)C[C@@]2(C)C3CC=C4C(C=C(O[C@@H]5O[C@H](CO)[C@@H](O)[C@H](O)[C@H]5O)C(=O)C4(C)C)[C@]3(C)C(=O)C[C@]12C (stereo not given in full) | 0.012%

experiment: CMV-driven luciferase expression suppression in HEK293 – cell-based, luminescence, dry powder, counter-screen for Pax8 inhibitor project, dose response (AID 743020); conditions: HEK293 CMV-luciferase reporter, SteadyGlo luminescence, 24 h; series mostly up to 35 µM; activity change, negative = inhibition: at the top concentration;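 note: HEK293 cells stably expressing the CMV luciferase reporter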

Row | SMILES | activity change, negative = inhibition
41 | CC(=O)c1cccc(-c2csc3ncnc(Sc4nnnn4C)c23)c1 | 5.34%
42 | O=C(Nc1cccc(Cl)c1)Nc1csc([N+](=O)[O-])c1 | 0.163%
43 | COc1cc(/C=N/NC(=O)c2ccc(CN3C(=O)c4cccc5cccc3c45)cc2)cc(OC)c1O | 11.3%
44 | O=C(NCc1cccnc1)/C(=C\c1ccc(-c2ccc(Cl)c(Cl)c2)o1)S(=O)(=O)c1ccccc1 | -18.9%
45 | C=C1C(=O)O[C@@H]2[C@H]1CC[C@H](C)[C@]1(O)CCC(=O)[C@@]21C | 11.3%
46 | Cc1ccc(-c2cn3cc(C)ccc3n2)cc1 | -28.3%
47 | C[C@@H]1CCCCO[C@H](CN(C)Cc2ccncc2)[C@H](C)CN([C@@H](C)CO)C(=O)c2cc(NC(=O)NC3CCCCC3)ccc2O1 | 1%
48 | O=C(Nc1nc(-c2cccs2)c(-c2cccs2)s1)C1(c2ccccc2)CC1 | -1.66%
49 | N#Cc1ccc(NC(=O)COC(=O)C2CCC2)cc1 | -0.066%
50 | O=C(NCC1CCCO1)C(=Cc1cccc([N+](=O)[O-])c1)C(=O)NCC1CCCO1 (stereo not given) | -5.24%
51 | Cn1c(CCN2CCN(c3ccccn3)CC2)nc2cc(NS(=O)(=O)c3ccc(Cl)cc3)ccc21 | 5.35%
52 | CCN(CC)c1ccc(C(NC(=O)C(C)C)c2ccc3cccnc3c2O)cc1 (stereo not given) | 26.8%
53 | COc1ccc(COC(=O)c2cc([N+](=O)[O-])ccc2N2CCOCC2)cc1F | -44.2%
54 | CC(=O)N1CCN(c2ccc(NC(=O)c3ccc([N+](=O)[O-])o3)cc2Cl)CC1 | 26.3%
55 | O=C(CCCN1C(=O)/C(=C/c2cccc(Br)c2)SC1=S)Nc1cccnc1 | 15.6%
56 | O=C(Nc1cccc(F)c1)N1CCCCN2[C@@H](CO)[C@H](c3ccc(C#Cc4ccccc4)cc3)[C@@H]2C1 | 7.67%
57 | Cc1ccc(C)c(N2CCN(C(=O)CCCCCn3c(=S)[nH]c4ccc(N5CCOCC5)cc4c3=O)CC2)c1 | -7.5%
58 | O=C1c2ccccc2C(=O)c2[nH]c(=O)[nH]c21 | -21%
59 | Cc1noc(/C=C/c2ccco2)c1S(=O)(=O)N1CCC(C(=O)NC(C)c2ccccc2)CC1 (stereo not given) | 7.96%
60 | O=C(NCCC1CCCCN1S(=O)(=O)c1ccc(Cl)cc1)C(=O)NCc1ccncc1 (stereo not given) | 7.69%

Row | SMILES | activity change, negative = inhibition
61 | O=C(Nc1ccc([N+](=O)[O-])cn1)c1cc(-c2cccc(Br)c2)nc2ccccc12 | 15.7%
62 | CN(CCc1cn[nH]c1)Cc1nc(C(c2ccccc2)c2ccccc2)no1 | 8.52%
63 | O=C(Nc1cccc(C2=NCCN2)c1)Nc1cccc(C2=NCCN2)c1 | 6.96%
64 | CCCCCCN1C[C@@H](n2cc(-c3ccc(F)cc3)nn2)[C@H](O)C[C@@H]1c1ccc(Cl)cc1 | 3.39%
65 | Cn1nnnc1Sc1ncnc2scc(-c3cccc(C(F)(F)F)c3)c12 | -9.51%
66 | O=C(Nc1cccc(NC(=O)c2ccccc2Cl)c1)c1ccc([N+](=O)[O-])o1 | 6.42%
67 | C[C@@H]1CCCCO[C@@H](CN(C)Cc2ccc3c(c2)OCO3)[C@H](C)CN([C@@H](C)CO)C(=O)c2cc(NC(=O)Nc3ccc(C(F)(F)F)cc3)ccc2O1 | -0.657%
68 | CCSc1nc(-c2ccccc2)nc(C(Cl)Cl)n1 | 3.78%
69 | CN(C)N=Nc1nc[nH]c1C(N)=O | 13.3%
70 | COc1ccc(C(=O)c2cc([N+](=O)[O-])ccc2N2CCOCC2)cc1 | 6.69%
71 | CN(Cc1ccccc1)N=Nc1nc[nH]c1C(N)=O | 11.6%
72 | C=C1C2(C(=O)Nc3ccc(SC(F)F)cc3)CCC(C2)C1(C)C (stereo not given) | 8.53%
73 | C[C@H](O)C#Cc1ccc2c(c1)O[C@H](CN(C)Cc1ccc(-c3ccccc3)cc1)[C@@H](C)CN([C@@H](C)CO)S2(=O)=O | -1.44%
74 | COc1ccc(NC(=O)C(Sc2nnc(-c3ccncc3)n2-c2ccccc2C)c2ccccc2)cc1Cl (stereo not given) | 11.8%
75 | Cc1ccc(NC(=O)c2ccc([N+](=O)[O-])s2)cc1S(=O)(=O)N1CCOCC1 | -30.6%
76 | CCCCNC(=O)C(Sc1ccccc1)c1ccccc1 (stereo not given) | 6.87%
77 | CCN(CC)CC(C)(C)C(=O)/C=C/c1ccc(/C=C/C(=O)C(C)(C)CN(CC)CC)cc1 | -35%
78 | COC(C(=O)C(O)C(C)O)C1Cc2cc3cc(OC4CC(OC5CC(O)C(O)C(C)O5)C(O)C(C)O4)c(C)c(O)c3c(O)c2C(=O)C1OC1CC(OC2CC(OC3CC(O)C(OC)C(C)O3)C(O)C(C)O2)C(O)C(C)O1 (stereo not given) | 12.3%
79 | O=C(CCc1ccc(S(=O)(=O)NCc2ccccc2)cc1)NCc1ccco1 | -1.01%
80 | CC(=O)OC(C)(C)/C=C/C(=O)[C@](C)(O)C1[C@H](O)C[C@@]2(C)C3CC=C4C(C=C(O[C@@H]5O[C@H](CO)[C@@H](O)[C@H](O)[C@H]5O)C(=O)C4(C)C)[C@]3(C)C(=O)C[C@]12C (stereo not given in full) | -0.329%

Reference: PubChem BioAssay
